D2 ag-1: activates the human D2 dopamine receptor. P14416. HEK293 T-REx D2 cells, calcium flux agonist mode. activation, % at 2 µM. actives 0.53% (n = 340,000);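 active means activation over 3 SD above normal in the single-dose calcium agonist read, cut at about 30% in these data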
Target sequence (P14416 whole entry, looked up): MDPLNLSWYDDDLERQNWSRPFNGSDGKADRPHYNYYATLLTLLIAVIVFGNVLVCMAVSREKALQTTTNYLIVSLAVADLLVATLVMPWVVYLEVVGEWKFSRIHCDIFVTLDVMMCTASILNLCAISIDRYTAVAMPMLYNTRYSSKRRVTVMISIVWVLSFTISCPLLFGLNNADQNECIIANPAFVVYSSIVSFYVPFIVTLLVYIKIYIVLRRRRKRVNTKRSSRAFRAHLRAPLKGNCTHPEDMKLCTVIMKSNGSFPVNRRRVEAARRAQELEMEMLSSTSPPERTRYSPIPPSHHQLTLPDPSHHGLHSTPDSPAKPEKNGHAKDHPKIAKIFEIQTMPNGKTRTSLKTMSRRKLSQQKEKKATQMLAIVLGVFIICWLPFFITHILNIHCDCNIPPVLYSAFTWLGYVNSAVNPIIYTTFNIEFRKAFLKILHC
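Calcium-flux readout, 1 cycle/sec over 180 s following compound pin transfer, in inducible HEK293 Trex D2 cells (force-coupled); dopamine controls included. Positive calcium responses during this window marked compounds as potential agonists.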
D2 ag-2: human D2 receptor agonism in beta-arrestin assay | DiscoveRx PathHunter D2 beta-arrestin, luminescence, 90 min; 100% = 57 uM dopamine signal | AID 624465 | activation, % (no concentration beside the values) | P14416 | actives 0.084% (n = 360,000); in the data active means activation above about 40%; inconclusive means between about 15% and that limit
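Agonist mode: compounds alone added to overnight-plated D2 PathHunter cells for 90 min at 37 C, with 57 uM final dopamine (EC100) defining full response. Beta-arrestin recruitment detected by chemiluminescent reagent, read after 1 h at ambient temperature.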
D2 antag: D2 dopamine receptor (human) antagonism | AID 485344 | actives 2% (n = 340,000) | P14416 | inhibition, % at 10 µM | HEK293 TREx D2 cells, calcium flux, dopamine EC80; in the data active means inhibition above about 30%; inactive means below that, where a call was filed
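Tetracycline-induced HEK293 T-REx cells expressing D2 force-coupled to calcium signalling were dye-loaded, exposed to compound for 180 s, then challenged with an EC80 of dopamine; calcium flux was followed kinetically for a further 180 s.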
D2 PAM-1: positive allosteric modulators of human D2 dopamine receptor; P14416; HEK293 T-REx D2, calcium flux, EC20 dopamine potentiation; potentiation, % at 10 µM; actives 0.34% (n = 340,000); AID 485347;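 active means potentiation over 3 SD above the plate norm, cut at about 30% in these data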
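Tetracycline-induced Hek293 Trex D2 cells, force-coupled to calcium, loaded with no-wash calcium dye. Compound added with 180 s kinetic read for agonism, then EC20 dopamine and a further 180 s read for potentiation.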
D2 PAM-2: potentiates the human D2 dopamine receptor allosterically. P14416. DiscoveRx D2 beta-arrestin cells, luminescence, 90 min; 100% = 57 uM dopamine signal. potentiation, % (test concentration not listed). actives 0.23% (n = 360,000); in the data active means potentiation above about 50%; inconclusive means mostly about 30% to 49%
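PathHunter D2 cells, attached overnight at 37 deg C, received compound in DMSO plus dopamine at EC20 (50 nM final) for 90 min at 37 deg C. Beta-arrestin recruitment was read as luminescence after 1 h with detection reagent at ambient temperature.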
D3 arrestin ag: activates human D3 dopamine receptor beta-arrestin recruitment. shares compounds with D2 ag-1. Potency, µM (series often up to 76.9 µM), usual class: activators. DiscoveRx D3 beta-arrestin cells, luminescence, 90 min. actives 4% (n = 2,300); further: nearly all actives have a fitted effect of over 70% in size
D2 ag-3: D2 receptor agonism, beta-arrestin counterscreen. AID 720507. Potency, µM (top dose mostly 76.9 µM), actives largely listed as activators. shares compounds with D2 ag-1. DiscoveRx PathHunter D2 beta-arrestin, luminescence, 90 min; response scale: percent relative to full dopamine signal. actives 5.9% (n = 2,300); further: nearly all actives have a fitted effect of over 70% in size
Each line names hits and unclear results; the compound was inactive in the other large screens (follow-up assays come after a bar, where shown). Only some compounds are listed: those with a hit (about 2.4% of all), similar ones and a draw of the others. Unless noted, the call rests on the fitted dose curve; in most records, active means well fitted activation curve with a large enough effect; inconclusive means small, poorly fitted or top-dose-only effect; inactive means flat fitted curve, though single readings scatter.

O=C(N/C(=C/c1ccc(F)cc1)C(=O)N1CCOCC1)c1ccccc1	none | D3 arrestin ag inactive | D2 ag-3 inactive
Cc1ccc(CN2C(=O)CCSc3ccc(Cl)cc32)cc1	none
CCOC(=O)N1CCN(Cc2ccc(OCC(O)CN3CCCCC3)cc2)CC1 (centres undefined)	D2 ag-1 62.9, D2 ag-2 inconclusive, D2 antag 50.9 | D3 arrestin ag inactive | D2 ag-3 inconclusive
Cc1nc2sc(C(c3ccccc3)N3CCN(C(=O)c4ccco4)CC3)c(O)n2n1 (centres undefined)	D2 ag-1 62.4 | D3 arrestin ag inactive | D2 ag-3 inactive
Oc1ccccc1C=NCC(O)c1ccccc1 (centres undefined)	none | D3 arrestin ag inactive | D2 ag-3 inactive
CS(=O)(=O)n1nc(-c2ccco2)nc1NCc1ccccc1Cl	none (no result: D2 ag-2, D2 antag, D2 PAM-2)
COC(=O)c1ccc(/C=C/C(=O)c2ccc(OC)c(OC)c2)cc1	none
CCc1ccccc1S(=O)(=O)Cc1ccc(C(=O)NCCc2ccc(C)cc2)o1	none (no result: D2 ag-1, D2 ag-2, D2 antag, D2 PAM-2)
COc1ccc(N(CC(=O)N2CCN(c3ccc(F)cc3)CC2)S(=O)(=O)c2c(C)nn(C)c2C)cc1	none (no result: D2 ag-2, D2 antag, D2 PAM-2)
O=C(Cn1c(=O)n(Cc2ccc3c(c2)OCO3)c(=O)c2ccc(C(=O)NC3CCCCC3)cc21)Nc1ccccc1F	none (no result: D2 ag-2, D2 antag, D2 PAM-2)
O=C(c1ccccc1OC(F)F)N1CCN(S(=O)(=O)c2ccc3c(c2)OCCCO3)CC1	none | D3 arrestin ag inactive | D2 ag-3 inactive
Cc1oc(-c2cccs2)nc1CN1CCN(C(C)C)C(CCO)C1 (centres undefined)	none
CC(=O)Nc1ccc(C(=O)Nc2cc(C(F)(F)F)ccc2-n2cnc3ccccc32)cc1	none | D3 arrestin ag inactive | D2 ag-3 inactive
O=C(Nc1nnc(S(=O)(=O)N2CCc3ccccc32)s1)c1cccc(Cl)c1	none (no result: D2 ag-2, D2 antag, D2 PAM-2)
COc1cccc(CN2CCN(Cc3cc4ccccc4[nH]3)CC2CCO)c1 (centres undefined)	D2 ag-1 31.5 | D3 arrestin ag inactive | D2 ag-3 inactive
CCN1CCC2(CC1)C(C#N)=C(N)Oc1c2sc2nc(C)cc(C)c12	D2 ag-1 66.7, D2 antag 53.2 | D3 arrestin ag inactive | D2 ag-3 inactive
O=c1cc(CSc2n[nH]c(-c3ccccc3)n2)[nH]c2ccccc12	none (no result: D2 ag-2, D2 antag, D2 PAM-2)
CCOC(=O)N1CCC(NC(=O)c2ccc(CS(=O)c3ccc(Cl)cc3)o2)CC1 (centres undefined)	none
Cc1cccc(C)c1NC(=O)C[n+]1cc(-c2ccccc2)n2c1CCC2	D2 ag-1 75 | D3 arrestin ag inactive | D2 ag-3 inactive
CCOC(=O)C1=C(C)Nc2ccccc2N=C1NC(=O)C1CCN(C(=O)c2ccccc2C)CC1	none (no result: D2 ag-1, D2 antag, D2 PAM-1)
O=C(c1ccc(Br)o1)N1CCN(Cc2ccc3c(c2)OCO3)CC1	D2 ag-1 70.0, D2 antag 58.4 | D3 arrestin ag inactive | D2 ag-3 inactive
CCCn1c(Nc2nc3ccccc3n2C)nc2ccccc21	none
CCOc1ccc(/C=N/NC(=O)c2ccc(O)cc2)cc1CN1CC2CC(C1)c1cccc(=O)n1C2 (centres undefined)	none (no result: D2 ag-1, D2 antag) | D3 arrestin ag inactive | D2 ag-3 inactive
COc1ccc(CN2CCN(c3ccccn3)CC2)cc1OCc1ccccc1	D2 ag-1 71.6, D2 ag-2 inconclusive, D2 antag 87.0 | D3 arrestin ag inactive | D2 ag-3 inconclusive
CC(OC(=O)c1nc(Cl)ccc1Cl)C(=O)NC1CCCCC1C (centres undefined)	none | D3 arrestin ag inactive | D2 ag-3 inactive
N/C(=N\OC(=O)c1ccc(Cl)cc1Cl)c1ccccn1	none
Cc1cc(C)n(S(=O)(=O)c2cc(C(=O)O)c(Cl)cc2Cl)n1	none (no result: D2 PAM-1)
CCOc1ccc(Nc2nc(N)nc(CN3CCN(c4ccccc4F)CC3)n2)cc1	D2 ag-1 48.4, D2 antag 33.0 | D3 arrestin ag inactive | D2 ag-3 inconclusive
O=C(Nc1cccc(OCc2cc(=O)n3ccccc3n2)c1)Nc1cccc(C(F)(F)F)c1	none (no result: D2 ag-2, D2 antag, D2 PAM-2)
Fc1ccccc1N1CCN(c2ncnc3c2nc2n3CCCCC2)CC1	none (no result: D2 ag-2, D2 antag, D2 PAM-2)
COc1cc(C(C)=O)ccc1OCC(O)CN1CCN(c2ccc(F)cc2)CC1 (centres undefined)	D2 ag-1 41, D2 antag 40 | D3 arrestin ag inactive | D2 ag-3 inactive
COc1ccc([C@H]2CC(=O)C=C(c3ccc(O)cc3)C2)cc1OC	none | D3 arrestin ag inactive | D2 ag-3 inactive
CCOC(=O)CCNC(=O)N1CCC(CCOc2ccccc2)(C(=O)OCC)CC1	none (no result: D2 ag-1, D2 antag, D2 PAM-1)
CCOC(=O)c1cc2c(=O)n3ccccc3nc2n(Cc2ccco2)c1=NC(=O)c1c(F)cccc1Cl	none (no result: D2 ag-1, D2 ag-2, D2 antag, D2 PAM-2)
CCNc1nc(C#N)nc2c1ncn2-c1cc(F)cc(F)c1	none (no result: D2 ag-2, D2 PAM-2) | D3 arrestin ag inactive | D2 ag-3 inactive
COc1ccc(CCNC2CCC(c3ccccc3)CC2)cc1 (centres undefined)	D2 ag-1 36, D2 antag 78 | D3 arrestin ag inactive | D2 ag-3 inactive
COC(=O)c1scc(-c2ccc(C)cc2)c1S(=O)(=O)Nc1cc(C)c(Cl)cc1OC	none (no result: D2 ag-2, D2 antag, D2 PAM-2)
COc1ccccc1N1CCN(CC(=O)Nc2nc(C)c(C(=O)N(C)C)s2)CC1	none | D3 arrestin ag inactive | D2 ag-3 inactive
CC(C)(C)C1CCC(N2CCN(c3ccccc3)CC2)CC1 (centres undefined)	D2 ag-1 73, D2 antag 86 | D3 arrestin ag inactive | D2 ag-3 inconclusive
COc1ccc(CCNC(=O)c2ccc3c(c2)N(Cc2ccc(F)cc2)C(=O)CS3)cc1OC	none (no result: D2 ag-2, D2 antag, D2 PAM-1, D2 PAM-2)
Cc1ccc(C(c2sc3nc(C)nn3c2O)N2CCN(C(=O)c3ccco3)CC2)cc1 (centres undefined)	none
Cc1cc(C(C)(C)C)ccc1OCCN1CCCC1	none (no result: D2 ag-1, D2 antag, D2 PAM-1) | D3 arrestin ag inactive | D2 ag-3 inactive
CCOC(=O)NC(=O)/C(C#N)=N\Nc1cccc(Cl)c1	D2 antag 38 | D3 arrestin ag inactive | D2 ag-3 inactive
O=C(CN1CCN(C(=O)c2ccco2)CC1)Nc1ccc2c(c1)OCCO2	D2 ag-1 61, D2 ag-2 inconclusive, D2 antag 54 | D3 arrestin ag inactive | D2 ag-3 inactive
O=c1c2cc([N+](=O)[O-])ccc2nc(CN2CCN(c3ccccn3)CC2)n1-c1ccccc1F	none | D3 arrestin ag inactive | D2 ag-3 inactive
CS(=O)(=O)c1ccc(C(=O)OC2CCOC2=O)cc1[N+](=O)[O-] (centres undefined)	none
CCOc1ccc2nc(N(CCCN(C)C)C(=O)c3ccc(S(=O)(=O)N4CCCC4)cc3)sc2c1	D2 antag 31 | D3 arrestin ag inactive | D2 ag-3 inactive
O=C(c1ccco1)N1CCC(N2CCN(c3ccccc3)CC2)CC1	D2 ag-1 78, D2 antag 61 | D3 arrestin ag inconclusive | D2 ag-3 inactive

Screening data as filed in PubChem BioAssay.
